Inconclusive results are not listed. Entries that show only a call come without a potency. Active and inactive are the calls of the source. The call rests on the fitted dose curve; in most records, active means well fitted cell-killing curve with a large enough effect; inconclusive means small, poorly fitted or top-dose-only effect; inactive means flat fitted curve, though single readings scatter.

Drawing on PubChem BioAssay (NCATS), this text covers Potency for 38 molecules.
Further: nearly all actives have a fitted effect of over 55% in size.

The first test can be described thus: Cell Viability - LYMP2-021 (AID 974).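 Further: compound exposure lasts 24 hours at 37 °C.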 Particulars: LYMP2-021 lymphoblastoid cells viability; series mostly up to 92.2 µM. The gist of the method: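 In qHTS format, compounds are tested against 2500 lymphoblastoid cells per well for 24 h; viable cell number is inferred from ATP-driven luciferase light, and Hill-equation fitting yields AC50 values.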
For the molecule `CC/C(C)=N/O`, the Potency result was “inactive”. Turning to `Nc1c(Cl)cc(Cl)cc1Cl`, the Potency entry was “inactive”.

As to `Nc1ccc(Cl)cc1[N+](=O)[O-]`, the Potency entry was “inactive”. On to `OC/C(Br)=C(\Br)CO`, for which the Potency result is “inactive”.

As for `CCC=O`, the Potency entry is “inactive”. Regarding `CC(=O)OC(C)C`, the Potency entry is “inactive”.

Regarding `C=CCn1c(=O)n(CC=C)c(=O)n(CC=C)c1=O`, the Potency result was “inactive”. Consider `CCCCCCCCCCCCOCC1CO1` (stereo not drawn), for which the Potency result was “inactive”.

As to `CCOC(=O)C(C)C(C)=O` (stereo not drawn), the Potency entry was “inactive”. Consider `Oc1cccc(Nc2ccccc2)c1`, for which the Potency entry was “inactive”. On to `Nc1ccc([N+](=O)[O-])c(N)c1`, for which the Potency result is “inactive”. Same read-out and setting: the same measure for `O=C(Cl)c1ccccc1[N+](=O)[O-]`: “inactive”; for `Nc1cccc([N+](=O)[O-])c1`: “inactive”. For `CCOCCOCC`, the Potency entry is “inactive”. With `C=CC(=O)NC(C)C`, the Potency result was “inactive”. Regarding `O=[N+]([O-])c1cccc(Cl)c1`, the Potency entry is “inactive”. The same measure, in the same setting: the same measure for `CCC(C)(C)C(=O)O`: “inactive”; for `C/C(C=O)=C/c1ccccc1`: “inactive”. On to `CC(C)(O)C(=O)O`, for which the Potency result was “inactive”. Still for that read-out and setting: the same measure for `CC(=O)OCCC(C)C`: “inactive”; for `CCC(C)(C)C`: “inactive”; for `CC(C)CO`: “inactive”.

Turning to `CCOc1cccc(N)c1`, the Potency result is “inactive”.

For `O=C1OC(=O)c2cc([N+](=O)[O-])ccc21`, the Potency result is “inactive”. Take `COC(=O)CCCC(=O)OC`: the Potency entry is “inactive”. Take `NC=O`: the Potency result was “inactive”. Same read-out and setting: the same measure for `Cc1ccc2oc(=O)ccc2c1`: “inactive”; for `CC(=O)CCc1ccccc1`: “inactive”; for `C=CCCCCCCC=C`: “inactive”.

For `O=C(O)CNC(=O)c1ccc(CO)o1`, the Potency result was “inactive”. `Clc1ccccn1`: the Potency result was “inactive”. As to `Nc1cc([N+](=O)[O-])ccc1C(=O)O`, the Potency result was “inactive”.

Regarding `Nc1cccc(O)c1`, the Potency result is “inactive”. For `O=C(Cl)c1c(Cl)cccc1Cl`, the Potency entry is “inactive”.

For the molecule `ICCc1ccccc1`, the Potency result was “inactive”.

The next test can be described thus: Cell Viability - LYMP2-023 (AID 975).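 Further: cellular ATP measured by luciferase luminescence as viability proxy; cells exposed to compound for 24 hours at 37 °C.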 Particulars: LYMP2-023 lymphoblastoid cell viability; series mostly up to 92.2 µM. The method, boiled down: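 In this qHTS, ATP-based luciferase luminescence (CellTiter-Glo) is quantified in human lymphoblastoid cells after 24 hr compound treatment at 37 C; tetraoctylammonium bromide serves as positive control. Concentration-response curves are Hill-fitted to give AC50.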
With `CC/C(C)=N/O`, the Potency entry was “inactive”.

For `Nc1c(Cl)cc(Cl)cc1Cl`, the Potency entry is “inactive”. On to `Nc1ccc(Cl)cc1[N+](=O)[O-]`, for which the Potency result was “inactive”. On the same count and under the same terms, the same measure for `OC/C(Br)=C(\Br)CO`: “inactive”.

Regarding `CCC=O`, the Potency entry is “inactive”. `CC(=O)OC(C)C`: the Potency result is “inactive”. `C=CCn1c(=O)n(CC=C)c(=O)n(CC=C)c1=O`: the Potency result is “inactive”.

For the molecule `CCCCCCCCCCCCOCC1CO1` (stereo not drawn), the Potency result is “inactive”. Regarding `CCOC(=O)C(C)C(C)=O` (stereo not drawn), the Potency entry was “inactive”. As for `Oc1cccc(Nc2ccccc2)c1`, the Potency result is “inactive”. Consider `C1CCC2OC2C1` (stereo not drawn), for which the Potency entry is “inactive”. In the case of `Nc1ccc([N+](=O)[O-])c(N)c1`, the Potency entry was “inactive”. Regarding `Nc1cccc([N+](=O)[O-])c1`, the Potency entry was “inactive”.

On to `CCOCCOCC`, for which the Potency entry is “inactive”. Still for that read-out and setting: the same measure for `C=CC(=O)NC(C)C`: “inactive”; for `O=[N+]([O-])c1cccc(Cl)c1`: “inactive”. On the same count and under the same terms, the same measure for `CCC(C)(C)C(=O)O`: “inactive”.

`C/C(C=O)=C/c1ccccc1`: the Potency entry is “inactive”. Same read-out and setting: the same measure for `CC(C)(O)C(=O)O`: “inactive”. As to `CC(=O)OCCC(C)C`, the Potency result was “inactive”. As for `CCC(C)(C)C`, the Potency result is “inactive”.

`CC(C)CO`: the Potency result was “inactive”. As to `CCOc1cccc(N)c1`, the Potency result was “inactive”. As to `COC(=O)CCCC(=O)OC`, the Potency entry was “inactive”. The same measure, in the same setting: the same measure for `O=C(Cl)c1cccc([N+](=O)[O-])c1`: “inactive”; for `CC(=O)CCc1ccccc1`: “inactive”. In the case of `C=CCCCCCCC=C`, the Potency result was “inactive”. Same read-out and setting: the same measure for `O=C(O)CNC(=O)c1ccc(CO)o1`: “inactive”; for `Clc1ccccn1`: “inactive”.

Regarding `Nc1cc([N+](=O)[O-])ccc1C(=O)O`, the Potency result is “inactive”. For `CCOCCO`, the Potency result is “inactive”.

For `O=C(Cl)c1c(Cl)cccc1Cl`, the Potency result is “inactive”. Turning to `ICCc1ccccc1`, the Potency entry is “inactive”.
